The nature of experiment [1]: yeast TOR pathway RPL19A-GFP modulators, primary screen, cell-based, S. cerevisiae, multiplex flow cytometry (AID 1862; in the data active = percent of DMSO control GFP below about 86%;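 note: lower values mimic rapamycin by blocking the RPL19A rise seen in DMSO cells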). The note with it: S. cerevisiae RPL19A-GFP strain, flow cytometry fluorescence, 3 h; at 10 µM; stronger effect = lower value.
Experiment [2] in a line: modulators of MEP2-GFP levels in yeast, primary screen, S. cerevisiae, multiplex flow cytometry (AID 1867;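 active = GFP response, as percent of the DMSO control, above the screen-wide mean plus 3 SD, about 139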;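 note: median GFP channel fluorescence of barcode-gated MEP2-GFP cells measured by flow cytometry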). To be noted: S. cerevisiae MEP2-GFP strain, 3 h, at 10 µM, stronger effect = higher value, 100% means same as DMSO wells.
The nature of experiment [3]: modulators of CIT2-GFP expression in yeast, primary screen, S. cerevisiae, GFP fusion, multiplex flow cytometry (AID 1870;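 active = percent response above a set limit, the screen-wide mean plus 3 SD, cut at about 130% in these data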;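 note: barcoded CIT2-GFP strain pooled with four other GFP strains with rapamycin as positive control; median GFP fluorescence per well over plate mean of DMSO wells so 100% = DMSO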). The note with it: 3 h, at 10 µM, stronger effect = higher value.
Experiment [4] can be described thus: modulators of LAP4-GFP expression in yeast, primary screen, S. cerevisiae, multiplex flow cytometry (AID 1873;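 active = GFP signal, as percent of the solvent control, above the screen mean plus 3 SD, about 149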). To be noted: 3 h, at 10 µM, stronger effect = higher value.
The nature of experiment [5]: modulators of AGP1-GFP expression in yeast TOR pathway, primary screen, cell-based, multiplex flow cytometry, S. cerevisiae (AID 1887;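 active = GFP signal above the screen-wide mean plus 3 SD, that is over about 124.5% of the solvent control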;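 note: AGP1-GFP fusion strain of S. cerevisiae within a five-strain barcoded multiplex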). The note with it: 3 h, at 10 µM, stronger effect = higher value.
A short description of experiment [6]: inhibitors of CD8+ T cell-vesicle binding, pilot screen, LFA-1/ICAM-1 modulator project, MLPCN validation set, flow cytometry (AID 2523;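 active = response below a set limit, under 55% cells CD8-positive and vesicle-bound, and CD8 cells' 90th-percentile brightness under 279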;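 for vesicle binding response: mean PE anti-B7-1 fluorescence of CD8+ cells relative to row control; 100% = QL9-loaded vesicles with DMSO vehicle in the same plate row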). The note with it: 2C mouse CD8+ T cells, at 7 µM, stronger effect = lower value; double positive events: measured here: CD8+/vesicle+ event percentage.
Experiment [7] addresses Integrin beta-1 (Homo sapiens) + Integrin alpha-4 (Homo sapiens) (UniProt P13612+P05556). The experiment in a line: inhibition of HUTS-21 binding to VLA-4, pilot screen, VLA-4 allosteric modulator project, U937 cells, HUTS-21 mAb, flow cytometry, validation set (AID 2674;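 active = inhibition above 50%, about 3 SD of the validation set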;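 note: antibody binding induced by the VLA-4 ligand LDV present at three times its Kd; 0% = LDV ligand with antibody and no compound and 100% = antibody without LDV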). The note with it: HUTS-21 LIBS mAb binding, at 6.7 µM, stronger effect = higher value, binding induced by LDV ligand.

Experiment [8] is described as follows: superoxide lowering in aged yeast cells, pilot screen, validation compound set (AID 2706;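 active = superoxide response below 65% of plate, a cut near 3 SD across the whole screen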;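 note: yeast exposed to compound for one week at 30 degrees C before staining; 100% = mean of all compound wells on the same plate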). The note with it: S. cerevisiae aging, superoxide DHE fluorescence; at 10 µM; stronger effect = lower value.
The target of experiment [9] is Beta-adrenergic receptor kinase 1 (Homo sapiens) (UniProt P25098). In words: GRK2 binders displacing RNA aptamer, biochemical, validation, human GRK2, bead flow cytometry (AID 488806;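 active = aptamer binding inhibition above 30%, about 3 SD of noise from non-fluorescent compounds; inactive = inhibition at or below 30%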). The note with it: bead-bound GRK2, FAM-aptamer displacement, at 10 µM, stronger effect = higher value.
Chain of Beta-adrenergic receptor kinase 1 (Homo sapiens) (P25098 whole entry, looked up): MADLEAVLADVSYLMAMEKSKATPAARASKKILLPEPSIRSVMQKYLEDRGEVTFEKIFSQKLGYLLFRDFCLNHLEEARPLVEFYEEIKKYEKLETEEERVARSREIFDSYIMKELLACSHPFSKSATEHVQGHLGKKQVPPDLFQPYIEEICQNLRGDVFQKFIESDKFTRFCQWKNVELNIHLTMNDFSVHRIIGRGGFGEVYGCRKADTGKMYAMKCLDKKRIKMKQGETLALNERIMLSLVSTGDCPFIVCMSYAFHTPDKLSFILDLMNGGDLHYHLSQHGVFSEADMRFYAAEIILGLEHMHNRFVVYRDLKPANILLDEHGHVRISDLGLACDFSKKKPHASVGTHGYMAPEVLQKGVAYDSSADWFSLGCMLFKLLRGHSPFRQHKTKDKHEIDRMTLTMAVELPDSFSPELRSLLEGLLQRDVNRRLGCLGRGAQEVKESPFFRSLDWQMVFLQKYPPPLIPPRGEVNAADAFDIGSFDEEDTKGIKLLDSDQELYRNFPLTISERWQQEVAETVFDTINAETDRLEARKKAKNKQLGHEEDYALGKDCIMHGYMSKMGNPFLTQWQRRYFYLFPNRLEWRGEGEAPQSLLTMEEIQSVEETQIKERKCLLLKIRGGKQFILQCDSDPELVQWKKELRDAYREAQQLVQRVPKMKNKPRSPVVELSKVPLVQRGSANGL
Experiment [10] has as its target Beta-2 adrenergic receptor (Homo sapiens) (UniProt P07550). The experiment in a line: beta2AR agonists driving receptor internalization, pilot screen, cell-based, FAP fluorogen, flow cytometry, validation set (AID 504459;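 active = percent response above 42, roughly 3 SD of non-fluorescent test compounds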;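 note: agonist-driven loss of surface beta2AR via internalization measured by FAP dye flow cytometry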). The note with it: Am2.2-beta2AR cells, FAP surface receptor flow cytometry; at 10 µM; stronger effect = higher value.
Experiment [11] addresses AP-2 complex subunit beta (Homo sapiens) (UniProt P63010). The experiment in a line: inhibitors of arrestin peptide binding to AP2, pilot screen, biochemical, validation set, GST-AP2 beads, flow cytometry (AID 504541;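 active = inhibition above 54%, about 3 SD of non-fluorescent compounds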;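 note: AP2 carries R879A mutation and is captured from E. coli lysate; bead-bound FITC arrestin peptide fluorescence measuring arrestin peptide binding to AP2; 0% = DMSO wells and 100% = excess unlabeled arrestin peptide control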). The note with it: FITC arrestin peptide, at 10 µM, stronger effect = higher value, AP2 beta2 appendage fragment, R879A mutant.
The nature of experiment [12]: yeast V-ATPase proton transport modulators, S. cerevisiae, pHLuorin, HTS validation (AID 504600; in the data active = response above about 15%;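 note: plate controls were DMSO for no effect and reference compound for full effect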). The note with it: S. cerevisiae pHLuorin cytosolic pH, at 10 µM, stronger effect = higher value.
Experiment [13] relates to anti-desmoglein-3 scFv antibody binding to human DSG3. In words: inhibitors of anti-DSG3 scFv binding to DSG3, pilot screen, biochemical, validation compound set, bead-based, flow cytometry (AID 588368;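 active = binding below the plate cutoff, the plate median minus 3 SD, with a reading above zero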;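 note: signal is the median channel fluorescence of bead-bound GFP antibody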). The note with it: Protein G beads, DSG3-Fc, scFv-GFP binding, at 10 µM, stronger effect = lower value.
Experiment [14] in a line: inhibitors of fungal efflux pumps CDR1, CDR2, MDR1, pilot screen, validation compound set, multiplex, phenotypic (AID 588506;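 active = efflux inhibition above 0.42, the validation set average plus 4 SD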;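 note: Nile Red retained in cells so higher fluorescence means more efflux inhibition; 0 = negative control wells and 1 = enniatin B 25 µM full block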). The note with it: S. cerevisiae pump-expressing triplex, Nile Red efflux flow cytometry; at 10 µM; stronger effect = higher value; the pumps come from Candida albicans.
The target in experiment [15] is ATP-binding cassette sub-family B member 6 (Homo sapiens) (UniProt Q9NP58). In words: ABCB6 transporter inhibitors, pilot screen, K562-ABCB6 cells, flow cytometry, validation set (AID 588550).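 Note: 0% = DMSO wells and 100% = benzethonium chloride 70 µM positive control.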 The note with it: K562-ABCB6 porphyrin accumulation, 1 h, at 10 µM, stronger effect = higher value.
Chain of ATP-binding cassette sub-family B member 6 (Homo sapiens) (Q9NP58 whole entry, looked up): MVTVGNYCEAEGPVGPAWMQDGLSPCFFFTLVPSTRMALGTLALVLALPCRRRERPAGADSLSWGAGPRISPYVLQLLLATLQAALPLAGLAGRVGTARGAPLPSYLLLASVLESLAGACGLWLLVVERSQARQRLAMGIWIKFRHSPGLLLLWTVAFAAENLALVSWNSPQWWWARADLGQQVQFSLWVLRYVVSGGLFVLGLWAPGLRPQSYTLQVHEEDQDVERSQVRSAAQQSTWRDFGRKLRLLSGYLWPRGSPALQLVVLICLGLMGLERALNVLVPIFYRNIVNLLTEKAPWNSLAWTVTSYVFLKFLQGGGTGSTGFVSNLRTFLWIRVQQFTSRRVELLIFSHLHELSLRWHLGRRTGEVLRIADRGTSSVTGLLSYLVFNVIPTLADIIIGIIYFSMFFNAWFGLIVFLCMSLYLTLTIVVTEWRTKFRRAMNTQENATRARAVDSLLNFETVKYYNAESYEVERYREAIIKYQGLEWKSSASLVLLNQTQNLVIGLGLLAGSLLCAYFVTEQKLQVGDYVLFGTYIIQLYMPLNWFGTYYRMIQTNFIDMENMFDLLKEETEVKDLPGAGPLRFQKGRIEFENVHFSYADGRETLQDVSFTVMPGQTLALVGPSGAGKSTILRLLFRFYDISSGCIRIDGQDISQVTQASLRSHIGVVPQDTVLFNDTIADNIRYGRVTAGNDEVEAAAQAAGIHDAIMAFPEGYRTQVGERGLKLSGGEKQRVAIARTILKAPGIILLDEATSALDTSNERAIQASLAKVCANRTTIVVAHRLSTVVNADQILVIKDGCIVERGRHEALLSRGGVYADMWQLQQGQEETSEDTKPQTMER
Experiment [16] can be described thus: promoters of myeloid differentiation in arrested cells, primary screen, cell-based, GFP/MAC1 double positive, flow cytometry, validation set (AID 588685;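 active = differentiation response of at least 50%, scaled between solvent and reference control, from cells with both markers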;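 note: compound exposure lasts four days before antibody staining and flow analysis; 0% = DMSO wells and 100% = 5 µM fulvestrant positive control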). The note with it: ER-HoxA9 marrow cells, stronger effect = higher value, normalized: vehicle 0, fulvestrant 100.

Inconclusive results are not listed. Activity calls are given as the source filed them.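 Rule for the calls, unless noted: active = inhibition above the screen-wide mean plus 3 SD, about 51%; inactive = the rest.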

Chain of Beta-2 adrenergic receptor (Homo sapiens) (P07550 whole entry, looked up): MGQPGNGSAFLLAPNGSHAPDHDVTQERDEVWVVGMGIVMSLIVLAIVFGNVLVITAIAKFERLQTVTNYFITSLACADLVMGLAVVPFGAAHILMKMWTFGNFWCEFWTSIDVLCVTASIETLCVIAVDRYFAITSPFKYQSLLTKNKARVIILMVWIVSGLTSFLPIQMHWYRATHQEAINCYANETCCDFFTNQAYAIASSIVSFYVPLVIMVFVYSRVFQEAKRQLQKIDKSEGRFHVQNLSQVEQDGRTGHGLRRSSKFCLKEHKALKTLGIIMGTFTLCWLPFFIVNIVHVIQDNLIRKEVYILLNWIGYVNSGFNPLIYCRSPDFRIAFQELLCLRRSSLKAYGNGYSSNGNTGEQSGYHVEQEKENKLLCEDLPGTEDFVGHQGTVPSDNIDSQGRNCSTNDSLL
Chain of Integrin beta-1 (Homo sapiens) + Integrin alpha-4 (Homo sapiens) (P05556 whole entry, looked up): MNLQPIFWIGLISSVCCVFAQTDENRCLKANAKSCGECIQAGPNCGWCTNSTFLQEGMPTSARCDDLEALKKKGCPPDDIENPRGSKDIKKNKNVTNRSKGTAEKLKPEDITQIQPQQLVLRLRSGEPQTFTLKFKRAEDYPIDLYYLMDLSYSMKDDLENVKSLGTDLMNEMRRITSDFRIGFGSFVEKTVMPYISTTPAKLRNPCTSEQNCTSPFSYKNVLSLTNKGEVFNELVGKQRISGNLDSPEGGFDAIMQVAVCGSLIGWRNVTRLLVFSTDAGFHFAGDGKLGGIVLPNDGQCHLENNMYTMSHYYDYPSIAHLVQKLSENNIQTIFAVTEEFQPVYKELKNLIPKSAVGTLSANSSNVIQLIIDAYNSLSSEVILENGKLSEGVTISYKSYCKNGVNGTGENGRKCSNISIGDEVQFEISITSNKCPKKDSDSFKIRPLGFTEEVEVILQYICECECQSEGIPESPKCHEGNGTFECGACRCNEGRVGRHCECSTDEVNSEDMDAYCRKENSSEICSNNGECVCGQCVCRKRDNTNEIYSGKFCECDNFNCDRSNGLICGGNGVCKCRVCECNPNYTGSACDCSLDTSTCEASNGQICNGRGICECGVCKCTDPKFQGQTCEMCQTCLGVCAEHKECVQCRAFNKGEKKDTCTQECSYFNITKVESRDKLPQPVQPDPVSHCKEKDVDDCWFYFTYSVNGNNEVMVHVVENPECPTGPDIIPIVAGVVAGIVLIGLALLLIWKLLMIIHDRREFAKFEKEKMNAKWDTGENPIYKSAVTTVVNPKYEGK
Chain of Integrin beta-1 (Homo sapiens) + Integrin alpha-4 (Homo sapiens) (P13612 whole entry, looked up): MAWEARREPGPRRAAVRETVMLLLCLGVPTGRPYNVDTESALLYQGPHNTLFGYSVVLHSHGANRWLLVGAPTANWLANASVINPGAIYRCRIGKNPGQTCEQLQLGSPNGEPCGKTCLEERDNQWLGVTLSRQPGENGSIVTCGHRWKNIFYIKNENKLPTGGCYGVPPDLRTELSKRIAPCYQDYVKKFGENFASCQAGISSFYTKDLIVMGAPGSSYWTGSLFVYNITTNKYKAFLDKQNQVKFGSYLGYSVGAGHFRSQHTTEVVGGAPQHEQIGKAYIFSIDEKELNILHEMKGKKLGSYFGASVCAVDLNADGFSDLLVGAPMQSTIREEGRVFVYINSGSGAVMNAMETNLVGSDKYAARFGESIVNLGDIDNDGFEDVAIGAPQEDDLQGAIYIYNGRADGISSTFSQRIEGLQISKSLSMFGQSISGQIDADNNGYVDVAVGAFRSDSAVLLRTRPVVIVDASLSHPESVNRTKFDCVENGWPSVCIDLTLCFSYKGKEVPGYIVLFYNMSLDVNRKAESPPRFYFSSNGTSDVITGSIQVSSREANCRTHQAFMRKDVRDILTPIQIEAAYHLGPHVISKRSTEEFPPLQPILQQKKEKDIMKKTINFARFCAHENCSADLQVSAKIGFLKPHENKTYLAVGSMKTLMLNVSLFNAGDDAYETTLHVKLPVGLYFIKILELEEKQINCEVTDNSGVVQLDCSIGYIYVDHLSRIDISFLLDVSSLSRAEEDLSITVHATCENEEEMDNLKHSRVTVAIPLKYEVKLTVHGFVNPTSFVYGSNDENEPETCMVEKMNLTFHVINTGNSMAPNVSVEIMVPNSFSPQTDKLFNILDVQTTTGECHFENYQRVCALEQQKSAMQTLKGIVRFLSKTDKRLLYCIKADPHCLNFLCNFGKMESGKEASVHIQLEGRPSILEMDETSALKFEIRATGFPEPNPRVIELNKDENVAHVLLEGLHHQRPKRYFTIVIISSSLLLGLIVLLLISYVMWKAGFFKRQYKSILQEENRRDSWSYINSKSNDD
Chain of AP-2 complex subunit beta (Homo sapiens) (P63010 whole entry, looked up, the tested form may be a part, one chain of several): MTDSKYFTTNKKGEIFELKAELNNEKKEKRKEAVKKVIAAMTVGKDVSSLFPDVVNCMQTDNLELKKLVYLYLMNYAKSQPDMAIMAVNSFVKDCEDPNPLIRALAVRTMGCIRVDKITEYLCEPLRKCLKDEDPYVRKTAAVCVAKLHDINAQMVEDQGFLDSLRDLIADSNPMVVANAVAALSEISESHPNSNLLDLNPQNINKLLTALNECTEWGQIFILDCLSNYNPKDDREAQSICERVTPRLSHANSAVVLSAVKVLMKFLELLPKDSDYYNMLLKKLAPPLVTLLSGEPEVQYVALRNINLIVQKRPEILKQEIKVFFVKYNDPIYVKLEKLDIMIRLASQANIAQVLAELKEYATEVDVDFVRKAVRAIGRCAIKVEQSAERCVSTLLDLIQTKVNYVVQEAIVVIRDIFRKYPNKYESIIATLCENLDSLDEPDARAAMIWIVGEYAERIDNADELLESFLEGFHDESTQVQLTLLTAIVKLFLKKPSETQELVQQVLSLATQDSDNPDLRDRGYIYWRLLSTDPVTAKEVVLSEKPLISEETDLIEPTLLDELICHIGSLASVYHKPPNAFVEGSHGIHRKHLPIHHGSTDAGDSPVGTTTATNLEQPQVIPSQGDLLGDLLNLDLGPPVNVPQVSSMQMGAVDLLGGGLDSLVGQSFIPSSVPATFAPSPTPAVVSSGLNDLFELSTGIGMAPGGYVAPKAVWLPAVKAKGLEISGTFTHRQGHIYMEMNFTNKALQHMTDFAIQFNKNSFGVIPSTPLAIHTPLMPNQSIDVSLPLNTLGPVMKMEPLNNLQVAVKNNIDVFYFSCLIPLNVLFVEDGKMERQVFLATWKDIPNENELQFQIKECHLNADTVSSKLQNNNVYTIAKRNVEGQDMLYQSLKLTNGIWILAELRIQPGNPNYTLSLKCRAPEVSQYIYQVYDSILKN

As for `C[C@@H]1CCC[C@H](C)N1NC(=O)c1ccc(Cl)c(S(N)(=O)=O)c1`, the percent of DMSO control GFP in experiment [1] is 105% (inactive). Also, the values for the GFP response vs DMSO in experiment [2] and in experiment [4] were 106% (inactive) and 110% (inactive), respectively. Further, the percent response of DMSO control in experiment [3] was 107% (inactive). Also, the GFP response, % of DMSO in experiment [5] was 113% (inactive). Also, in [6], the double positive events was found to be 61.3%. In addition, the vesicle binding response in [6] was 165% (inactive). Moreover, the inhibition was 4.27% (inactive) in [7], 2.8% (inactive) in experiment [11] and -5% (inactive) in experiment [15]. Moreover, the superoxide response (% of plate) in experiment [8] is 91.8% (inactive). Besides, in experiment [9], the aptamer binding inhibition was -2% (inactive). Further, the results for the response in experiment [10] and in experiment [12] were 6.03% (inactive) and 1.78% (inactive), respectively. In addition, in [13], the binding (% of control) is 105% (inactive). Besides, the efflux inhibition (fraction of control) in experiment [14] is 0.5 (active). In addition, the differentiation response in experiment [16] was -8.96% (inactive).

For the molecule `O=C(OCC1CCCN2CCCCC12)c1ccc2c(c1)OCO2` (stereo not given), the percent of DMSO control GFP in experiment [1] is 93.7% (inactive). For the same molecule, the figures for the GFP response vs DMSO in experiment [2] and in experiment [4] were 112% (inactive) and 75.9% (inactive), respectively. In [3], the percent response of DMSO control is 104% (inactive). In addition, the GFP response, % of DMSO in experiment [5] is 95.9% (inactive). In experiment [6], this molecule returned a double positive events of 63.4%. For the same molecule, the vesicle binding response in experiment [6] was 208% (inactive). Further, the inhibition in experiment [7] was 13.2% (inactive); in experiment [11] it was -5.07% (inactive); in [15], 15% (inactive). For the same molecule, the superoxide response (% of plate) in [8] was 99.6% (inactive). Also, the aptamer binding inhibition in experiment [9] is 5% (inactive). Moreover, the response in [10] was -1.89% (inactive); in experiment [12], 12% (inactive). Besides, the binding (% of control) in experiment [13] was 104% (inactive). Further, the efflux inhibition (fraction of control) in experiment [14] was -0.38 (inactive). Also, in experiment [16], the differentiation response is 0% (inactive).

As for `Cc1cc(C)cc(Nc2nc3c([nH]2)c(=O)n(C)c(=O)n3C)c1`, the percent of DMSO control GFP in [1] is 102% (inactive). Moreover, the GFP response vs DMSO in experiment [2] was 105% (inactive); in experiment [4], 103% (inactive). Further, the percent response of DMSO control in experiment [3] is 112% (inactive). Further, the GFP response, % of DMSO in [5] was 105% (inactive). The double positive events in [6] is 63.9%. Also, the vesicle binding response in experiment [6] was 212% (inactive). Besides, the results for the inhibition in experiment [7], in [11] and in [15] were 6.95% (inactive), 61% (active) and -9% (inactive), respectively. The superoxide response (% of plate) in experiment [8] was 89.7% (inactive). Also, the aptamer binding inhibition in experiment [9] is -6% (inactive). Moreover, the response in experiment [10] was 6.07% (inactive); in experiment [12] it was -8.26% (inactive). Besides, the binding (% of control) in experiment [13] was 102% (inactive). The efflux inhibition (fraction of control) in experiment [14] was -0.14 (inactive). Also, in experiment [16], the differentiation response was 10.1% (inactive).

As to `CCC(=O)O[C@]1(C(=O)CCl)[C@@H](C)C[C@H]2[C@@H]3CCC4=CC(=O)C=C[C@]4(C)[C@@]3(F)[C@@H](O)C[C@@]21C`, in [1], the percent of DMSO control GFP is 99.8% (inactive). The GFP response vs DMSO is 103% (inactive) in [2] and 91.5% (inactive) in experiment [4]. Also, in experiment [3], the percent response of DMSO control was 106% (inactive). In addition, the GFP response, % of DMSO in experiment [5] was 106% (inactive). This molecule also gave a double positive events in [6] of 64.6%. In experiment [6], the vesicle binding response was 228% (inactive). The inhibition in experiment [7] is -9.13% (inactive); in experiment [11], 3.88% (inactive); in experiment [15], -10% (inactive). For the same molecule, the superoxide response (% of plate) in experiment [8] was 120% (inactive). For the same molecule, the aptamer binding inhibition in experiment [9] is 4% (inactive). The values for the response in experiment [10] and in experiment [12] were 11.3% (inactive) and -2.3% (inactive), respectively. Also, in experiment [13], the binding (% of control) is 97.9% (inactive). For the same molecule, the efflux inhibition (fraction of control) in experiment [14] is 1.03 (active). The differentiation response in experiment [16] is -13.3% (inactive).

`CS(=O)(=O)Nc1ccc([N+](=O)[O-])cc1Oc1ccccc1`: the percent of DMSO control GFP in [1] was 95.5% (inactive). Moreover, the GFP response vs DMSO in [2] is 97.6% (inactive); in experiment [4], 115% (inactive). Moreover, the percent response of DMSO control in [3] was 96.4% (inactive). The GFP response, % of DMSO in experiment [5] is 115% (inactive). Moreover, the double positive events in experiment [6] turned out to be 62.2%. Moreover, in experiment [6], the vesicle binding response is 188% (inactive). For the same molecule, the results for the inhibition in [7], in experiment [11] and in [15] were -8.78% (inactive), -2.11% (inactive) and 5% (inactive), respectively. For the same molecule, the superoxide response (% of plate) in experiment [8] was 106% (inactive). The aptamer binding inhibition in experiment [9] was 3% (inactive). In addition, the response in [10] is -35% (inactive); in [12], 2.46% (inactive). Further, the binding (% of control) in experiment [13] was 106% (inactive). In addition, in [14], the efflux inhibition (fraction of control) is -0.09 (inactive). Besides, the differentiation response in [16] was -8.93% (inactive).

The values are drawn from PubChem BioAssay.
